Several values for one entry are separate records, joined by “and”; a condition that tells them apart may be missing. Equal entries are not always repeated. Records with an inconclusive call do not appear. Some compounds were tested as several samples or in several runs, with calls that do not always agree. Activity calls are given as the source filed them.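 How the source made its calls, unless noted: active means binding below the plate cutoff, the plate median minus 3 SD, with a reading above zero; inconclusive means below the plate cutoff but reading exactly zero; inactive means the rest.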
Assays:
[1] = yeast TOR pathway RPL19A-GFP modulators, primary screen, cell-based, S. cerevisiae, multiplex flow cytometry (AID 1862; in the data active means percent of DMSO control GFP below about 86%;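 further: lower values mimic rapamycin by blocking the RPL19A rise seen in DMSO cells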); settings: S. cerevisiae RPL19A-GFP strain, flow cytometry fluorescence, 3 h; at 10 µM; stronger effect = lower value
[2] = modulators of MEP2-GFP levels in yeast, primary screen, S. cerevisiae, multiplex flow cytometry (AID 1867;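 active means GFP response, as percent of the DMSO control, above the screen-wide mean plus 3 SD, about 139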;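 further: median GFP channel fluorescence of barcode-gated MEP2-GFP cells measured by flow cytometry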); settings: S. cerevisiae MEP2-GFP strain, 3 h, at 10 µM, stronger effect = higher value, 100% means same as DMSO wells
[3] = modulators of CIT2-GFP expression in yeast, primary screen, S. cerevisiae, GFP fusion, multiplex flow cytometry (AID 1870;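 active means percent response above a set limit, the screen-wide mean plus 3 SD, cut at about 130% in these data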;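 further: barcoded CIT2-GFP strain pooled with four other GFP strains with rapamycin as positive control; median GFP fluorescence per well over plate mean of DMSO wells so 100% = DMSO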); settings: 3 h, at 10 µM, stronger effect = higher value
[4] = modulators of LAP4-GFP expression in yeast, primary screen, S. cerevisiae, multiplex flow cytometry (AID 1873;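 active means GFP signal, as percent of the solvent control, above the screen mean plus 3 SD, about 149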); settings: 3 h, at 10 µM, stronger effect = higher value
[5] = modulators of AGP1-GFP expression in yeast TOR pathway, primary screen, cell-based, multiplex flow cytometry, S. cerevisiae (AID 1887;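 active means GFP signal above the screen-wide mean plus 3 SD, that is over about 124.5% of the solvent control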;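 further: AGP1-GFP fusion strain of S. cerevisiae within a five-strain barcoded multiplex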); settings: 3 h, at 10 µM, stronger effect = higher value
[6] = inhibitors of CD8+ T cell-vesicle binding, pilot screen, LFA-1/ICAM-1 modulator project, MLPCN validation set, flow cytometry (AID 2523;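 active means response below a set limit, under 55% cells CD8-positive and vesicle-bound, and CD8 cells' 90th-percentile brightness under 279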;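 on vesicle binding response: mean PE anti-B7-1 fluorescence of CD8+ cells relative to row control; 100% = QL9-loaded vesicles with DMSO vehicle in the same plate row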); settings: 2C mouse CD8+ T cells, at 7 µM, stronger effect = lower value; double positive events: measured here: CD8+/vesicle+ event percentage
[7] = biological target: Integrin beta-1 (Homo sapiens) + Integrin alpha-4 (Homo sapiens) (UniProt P13612+P05556); assay: inhibition of HUTS-21 binding to VLA-4, pilot screen, VLA-4 allosteric modulator project, U937 cells, HUTS-21 mAb, flow cytometry, validation set (AID 2674;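 active means inhibition above 50%, about 3 SD of the validation set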;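 further: antibody binding induced by the VLA-4 ligand LDV present at three times its Kd; 0% = LDV ligand with antibody and no compound and 100% = antibody without LDV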); settings: HUTS-21 LIBS mAb binding, at 6.7 µM, stronger effect = higher value, binding induced by LDV ligand
Integrin beta-1 (Homo sapiens) + Integrin alpha-4 (Homo sapiens), sequence (P05556 whole entry, looked up): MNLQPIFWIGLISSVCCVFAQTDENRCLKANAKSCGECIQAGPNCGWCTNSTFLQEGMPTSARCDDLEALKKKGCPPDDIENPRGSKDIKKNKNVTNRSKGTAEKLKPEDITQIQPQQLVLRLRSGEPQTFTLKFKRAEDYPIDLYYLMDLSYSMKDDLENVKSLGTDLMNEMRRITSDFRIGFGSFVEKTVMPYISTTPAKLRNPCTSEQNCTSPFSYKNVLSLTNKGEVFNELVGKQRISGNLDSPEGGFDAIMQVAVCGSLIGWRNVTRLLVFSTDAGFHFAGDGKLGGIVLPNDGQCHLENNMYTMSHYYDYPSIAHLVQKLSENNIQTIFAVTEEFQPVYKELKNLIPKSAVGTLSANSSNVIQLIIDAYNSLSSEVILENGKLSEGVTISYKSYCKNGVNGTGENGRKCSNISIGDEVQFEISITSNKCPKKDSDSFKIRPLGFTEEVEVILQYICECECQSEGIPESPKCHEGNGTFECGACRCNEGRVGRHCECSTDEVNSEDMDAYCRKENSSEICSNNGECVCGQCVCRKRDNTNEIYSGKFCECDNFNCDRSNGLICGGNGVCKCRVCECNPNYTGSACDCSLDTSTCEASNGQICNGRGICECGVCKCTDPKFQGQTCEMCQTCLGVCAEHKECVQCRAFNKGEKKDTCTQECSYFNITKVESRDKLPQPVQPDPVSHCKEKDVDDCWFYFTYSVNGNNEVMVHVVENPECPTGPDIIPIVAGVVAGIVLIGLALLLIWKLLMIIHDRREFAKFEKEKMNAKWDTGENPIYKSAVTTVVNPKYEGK
Integrin beta-1 (Homo sapiens) + Integrin alpha-4 (Homo sapiens), sequence (P13612 whole entry, looked up): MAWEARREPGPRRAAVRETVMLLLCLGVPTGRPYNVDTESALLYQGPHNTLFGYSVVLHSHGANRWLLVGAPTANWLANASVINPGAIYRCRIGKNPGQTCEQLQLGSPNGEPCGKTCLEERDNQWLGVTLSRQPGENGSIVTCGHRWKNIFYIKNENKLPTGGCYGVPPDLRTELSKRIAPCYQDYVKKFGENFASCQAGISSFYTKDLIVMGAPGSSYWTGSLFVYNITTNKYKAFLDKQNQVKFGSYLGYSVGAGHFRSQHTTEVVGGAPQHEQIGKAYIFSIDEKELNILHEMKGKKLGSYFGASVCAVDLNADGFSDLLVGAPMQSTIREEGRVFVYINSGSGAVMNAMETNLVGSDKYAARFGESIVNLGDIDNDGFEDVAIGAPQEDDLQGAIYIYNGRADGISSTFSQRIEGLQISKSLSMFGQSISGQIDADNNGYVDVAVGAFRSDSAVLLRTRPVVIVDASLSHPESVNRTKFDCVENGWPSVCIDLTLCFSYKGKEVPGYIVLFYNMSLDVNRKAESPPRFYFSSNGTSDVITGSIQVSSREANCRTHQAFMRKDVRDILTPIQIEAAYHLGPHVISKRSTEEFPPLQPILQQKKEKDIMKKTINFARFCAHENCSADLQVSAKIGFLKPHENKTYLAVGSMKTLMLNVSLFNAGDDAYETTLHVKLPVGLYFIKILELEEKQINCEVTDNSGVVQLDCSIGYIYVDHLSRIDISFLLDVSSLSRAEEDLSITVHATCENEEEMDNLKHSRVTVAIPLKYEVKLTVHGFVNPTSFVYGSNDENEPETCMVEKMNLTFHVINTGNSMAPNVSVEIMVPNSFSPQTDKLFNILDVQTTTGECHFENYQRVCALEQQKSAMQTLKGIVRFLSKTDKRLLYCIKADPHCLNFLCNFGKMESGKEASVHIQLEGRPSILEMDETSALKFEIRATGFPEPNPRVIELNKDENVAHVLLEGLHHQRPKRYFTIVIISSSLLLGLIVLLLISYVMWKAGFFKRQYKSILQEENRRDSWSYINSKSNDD

[8] = superoxide lowering in aged yeast cells, pilot screen, validation compound set (AID 2706;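 active means superoxide response below 65% of plate, a cut near 3 SD across the whole screen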;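 further: yeast exposed to compound for one week at 30 degrees C before staining; 100% = mean of all compound wells on the same plate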); settings: S. cerevisiae aging, superoxide DHE fluorescence; at 10 µM; stronger effect = lower value
[9] = biological target: Beta-adrenergic receptor kinase 1 (Homo sapiens) (UniProt P25098); assay: GRK2 binders displacing RNA aptamer, biochemical, validation, human GRK2, bead flow cytometry (AID 488806;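 active means aptamer binding inhibition above 30%, about 3 SD of noise from non-fluorescent compounds; inactive means inhibition at or below 30%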); settings: bead-bound GRK2, FAM-aptamer displacement, at 10 µM, stronger effect = higher value
Beta-adrenergic receptor kinase 1 (Homo sapiens), sequence (P25098 whole entry, looked up): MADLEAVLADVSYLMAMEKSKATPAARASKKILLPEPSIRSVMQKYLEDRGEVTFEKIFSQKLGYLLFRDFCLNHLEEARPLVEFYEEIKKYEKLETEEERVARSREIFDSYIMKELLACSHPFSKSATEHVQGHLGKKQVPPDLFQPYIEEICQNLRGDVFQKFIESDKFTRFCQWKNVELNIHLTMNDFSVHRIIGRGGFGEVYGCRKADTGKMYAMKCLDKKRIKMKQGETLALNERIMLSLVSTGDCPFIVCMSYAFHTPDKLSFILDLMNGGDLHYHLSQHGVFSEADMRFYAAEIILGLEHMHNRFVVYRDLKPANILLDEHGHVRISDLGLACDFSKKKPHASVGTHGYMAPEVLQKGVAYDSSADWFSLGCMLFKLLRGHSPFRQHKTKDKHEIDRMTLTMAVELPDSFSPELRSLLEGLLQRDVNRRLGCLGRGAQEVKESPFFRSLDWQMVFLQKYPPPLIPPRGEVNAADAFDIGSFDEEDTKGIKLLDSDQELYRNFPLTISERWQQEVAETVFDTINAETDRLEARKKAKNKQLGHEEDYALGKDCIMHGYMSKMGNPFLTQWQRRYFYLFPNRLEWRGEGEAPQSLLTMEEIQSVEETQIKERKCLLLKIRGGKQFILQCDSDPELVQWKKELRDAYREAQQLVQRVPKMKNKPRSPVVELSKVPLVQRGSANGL

[10] = biological target: Beta-2 adrenergic receptor (Homo sapiens) (UniProt P07550); assay: beta2AR agonists driving receptor internalization, pilot screen, cell-based, FAP fluorogen, flow cytometry, validation set (AID 504459;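 active means percent response above 42, roughly 3 SD of non-fluorescent test compounds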;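 further: agonist-driven loss of surface beta2AR via internalization measured by FAP dye flow cytometry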); settings: Am2.2-beta2AR cells, FAP surface receptor flow cytometry; at 10 µM; stronger effect = higher value
Beta-2 adrenergic receptor (Homo sapiens), sequence (P07550 whole entry, looked up): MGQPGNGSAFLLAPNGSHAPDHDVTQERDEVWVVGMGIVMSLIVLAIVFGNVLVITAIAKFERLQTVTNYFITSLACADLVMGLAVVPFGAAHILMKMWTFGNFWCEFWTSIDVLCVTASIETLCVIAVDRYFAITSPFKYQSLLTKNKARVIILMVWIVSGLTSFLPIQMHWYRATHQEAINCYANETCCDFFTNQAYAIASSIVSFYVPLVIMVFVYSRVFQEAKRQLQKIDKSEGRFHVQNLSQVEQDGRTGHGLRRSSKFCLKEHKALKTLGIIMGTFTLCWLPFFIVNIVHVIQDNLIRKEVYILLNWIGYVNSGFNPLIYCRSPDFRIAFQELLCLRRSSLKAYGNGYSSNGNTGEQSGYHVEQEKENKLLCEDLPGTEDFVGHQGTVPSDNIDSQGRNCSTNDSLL

[11] = biological target: AP-2 complex subunit beta (Homo sapiens) (UniProt P63010); assay: inhibitors of arrestin peptide binding to AP2, pilot screen, biochemical, validation set, GST-AP2 beads, flow cytometry (AID 504541;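 active means inhibition above 54%, about 3 SD of non-fluorescent compounds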;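 further: AP2 carries R879A mutation and is captured from E. coli lysate; bead-bound FITC arrestin peptide fluorescence measuring arrestin peptide binding to AP2; 0% = DMSO wells and 100% = excess unlabeled arrestin peptide control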); settings: FITC arrestin peptide, at 10 µM, stronger effect = higher value, AP2 beta2 appendage fragment, R879A mutant
AP-2 complex subunit beta (Homo sapiens), sequence (P63010 whole entry, looked up, the tested form may be a part, one chain of several): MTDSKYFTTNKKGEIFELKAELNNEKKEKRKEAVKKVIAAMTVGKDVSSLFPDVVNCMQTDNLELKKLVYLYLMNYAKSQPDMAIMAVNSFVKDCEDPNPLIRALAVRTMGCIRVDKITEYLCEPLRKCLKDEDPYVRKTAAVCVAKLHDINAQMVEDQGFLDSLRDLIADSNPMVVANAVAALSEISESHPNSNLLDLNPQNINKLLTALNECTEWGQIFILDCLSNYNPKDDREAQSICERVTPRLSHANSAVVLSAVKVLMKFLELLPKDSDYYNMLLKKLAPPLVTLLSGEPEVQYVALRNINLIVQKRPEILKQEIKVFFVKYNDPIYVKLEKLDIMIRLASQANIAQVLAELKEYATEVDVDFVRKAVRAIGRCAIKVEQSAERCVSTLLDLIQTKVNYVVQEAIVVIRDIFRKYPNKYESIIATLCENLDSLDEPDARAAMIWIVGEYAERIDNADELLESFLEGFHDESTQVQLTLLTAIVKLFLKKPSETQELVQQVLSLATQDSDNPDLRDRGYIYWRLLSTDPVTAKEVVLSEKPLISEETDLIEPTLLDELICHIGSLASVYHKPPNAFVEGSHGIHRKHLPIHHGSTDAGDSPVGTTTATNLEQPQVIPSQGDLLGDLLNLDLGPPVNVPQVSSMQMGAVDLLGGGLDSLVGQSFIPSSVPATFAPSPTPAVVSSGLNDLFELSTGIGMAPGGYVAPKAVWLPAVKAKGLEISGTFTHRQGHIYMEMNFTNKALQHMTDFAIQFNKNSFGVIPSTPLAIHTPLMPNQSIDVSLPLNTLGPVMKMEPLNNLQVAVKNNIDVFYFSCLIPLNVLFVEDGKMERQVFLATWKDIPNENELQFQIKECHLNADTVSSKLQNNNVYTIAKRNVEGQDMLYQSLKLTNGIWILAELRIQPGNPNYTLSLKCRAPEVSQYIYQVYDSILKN

[12] = yeast V-ATPase proton transport modulators, S. cerevisiae, pHLuorin, HTS validation (AID 504600; in the data active means response above about 15%;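 further: plate controls were DMSO for no effect and reference compound for full effect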); settings: S. cerevisiae pHLuorin cytosolic pH, at 10 µM, stronger effect = higher value
[13] = tested on: anti-desmoglein-3 scFv antibody binding to human DSG3; assay: inhibitors of anti-DSG3 scFv binding to DSG3, pilot screen, biochemical, validation compound set, bead-based, flow cytometry (AID 588368); settings: Protein G beads, DSG3-Fc, scFv-GFP binding, at 10 µM, stronger effect = lower value;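 further: signal is the median channel fluorescence of bead-bound GFP antibody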
[14] = inhibitors of fungal efflux pumps CDR1, CDR2, MDR1, pilot screen, validation compound set, multiplex, phenotypic (AID 588506;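 active means efflux inhibition above 0.42, the validation set average plus 4 SD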;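 further: Nile Red retained in cells so higher fluorescence means more efflux inhibition; 0 = negative control wells and 1 = enniatin B 25 µM full block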); settings: S. cerevisiae pump-expressing triplex, Nile Red efflux flow cytometry; at 10 µM; stronger effect = higher value; the pumps come from Candida albicans
[15] = biological target: ATP-binding cassette sub-family B member 6 (Homo sapiens) (UniProt Q9NP58); assay: ABCB6 transporter inhibitors, pilot screen, K562-ABCB6 cells, flow cytometry, validation set (AID 588550;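 active means inhibition above the screen-wide mean plus 3 SD, about 51%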;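 further: 0% = DMSO wells and 100% = benzethonium chloride 70 µM positive control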); settings: K562-ABCB6 porphyrin accumulation, 1 h, at 10 µM, stronger effect = higher value
ATP-binding cassette sub-family B member 6 (Homo sapiens), sequence (Q9NP58 whole entry, looked up): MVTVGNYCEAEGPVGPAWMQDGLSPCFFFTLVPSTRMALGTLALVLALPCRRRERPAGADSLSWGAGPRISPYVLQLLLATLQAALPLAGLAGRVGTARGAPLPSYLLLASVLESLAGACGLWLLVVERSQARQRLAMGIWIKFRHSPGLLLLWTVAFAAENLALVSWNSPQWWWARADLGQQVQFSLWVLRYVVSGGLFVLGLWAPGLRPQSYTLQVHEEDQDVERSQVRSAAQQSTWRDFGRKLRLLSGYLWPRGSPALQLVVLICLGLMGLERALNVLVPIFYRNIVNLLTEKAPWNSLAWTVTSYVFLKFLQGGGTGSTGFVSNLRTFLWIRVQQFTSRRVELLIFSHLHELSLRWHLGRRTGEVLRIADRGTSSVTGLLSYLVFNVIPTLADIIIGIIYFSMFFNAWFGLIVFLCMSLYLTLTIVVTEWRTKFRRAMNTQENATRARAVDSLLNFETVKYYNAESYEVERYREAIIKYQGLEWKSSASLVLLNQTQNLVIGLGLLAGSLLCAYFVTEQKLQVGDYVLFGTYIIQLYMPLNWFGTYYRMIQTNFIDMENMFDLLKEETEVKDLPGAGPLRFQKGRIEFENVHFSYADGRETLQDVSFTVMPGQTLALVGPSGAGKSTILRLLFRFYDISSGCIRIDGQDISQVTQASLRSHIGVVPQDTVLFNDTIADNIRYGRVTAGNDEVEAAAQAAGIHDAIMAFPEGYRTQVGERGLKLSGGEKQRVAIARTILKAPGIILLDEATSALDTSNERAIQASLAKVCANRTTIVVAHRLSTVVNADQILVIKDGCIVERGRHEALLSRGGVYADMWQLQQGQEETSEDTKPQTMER

[16] = promoters of myeloid differentiation in arrested cells, primary screen, cell-based, GFP/MAC1 double positive, flow cytometry, validation set (AID 588685;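 active means differentiation response of at least 50%, scaled between solvent and reference control, from cells with both markers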;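 further: compound exposure lasts four days before antibody staining and flow analysis; 0% = DMSO wells and 100% = 5 µM fulvestrant positive control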); settings: ER-HoxA9 marrow cells, stronger effect = higher value, normalized: vehicle 0, fulvestrant 100

| Compound | percent of DMSO control GFP [1] | GFP response vs DMSO [2] | percent response of DMSO control [3] | GFP response vs DMSO [4] | GFP response, % of DMSO [5] | double positive events [6] | vesicle binding response [6] | inhibition [7] | superoxide response (% of plate) [8] | aptamer binding inhibition [9] | response [10] | inhibition [11] | response [12] | binding (% of control) [13] | efflux inhibition (fraction of control) [14] | inhibition [15] | differentiation response [16] |
| --- | --- | --- | --- | --- | --- | --- | --- | --- | --- | --- | --- | --- | --- | --- | --- | --- | --- |
| CN(C)CC/C=C1\c2ccccc2Sc2ccc(Cl)cc21 | 104% (inactive) | 110% (inactive) | 103% (inactive) | 106% (inactive) | 106% (inactive) | 64.5% | 157% (inactive) | 9.63% (inactive) | 88.7% (inactive) | -5% (inactive) | 19.9% (inactive) | 54.9% (active) | -15.9% (inactive) | 106% (inactive) | 0.08 (inactive) | 9% (inactive) | -17.7% (inactive) |
| O=C(NC1CCCCC1)c1cc2nc(-c3ccco3)cc(C(F)(F)F)n2n1 | 89.5% (inactive) | 106% (inactive) | 102% (inactive) | 78.7% (inactive) | 88.2% (inactive) | 43.2% | 158% (inactive) | -1.3% (inactive) | 111% (inactive) | 0% (inactive) | -19.4% (inactive) | 1.72% (inactive) | 8.07% (inactive) | 107% (inactive) | 0.09 (inactive) | 9% (inactive) | 20.5% (inactive) |
| COc1cc(Cc2cnc(N)nc2N)cc(OC)c1OC | 100% (inactive) and 102% (inactive) | 95.1% (inactive) and 101% (inactive) | 91.9% (inactive) and 102% (inactive) | 84.8% (inactive) and 103% (inactive) | 96.4% (inactive) and 102% (inactive) | 62.8% and 60.9% | 247% (inactive) and 222% (inactive) | -113% (inactive) and 1.62% (inactive) | 106% (inactive) | 2% (inactive) and -4% (inactive) | -5.11% (inactive) | -0.17% (inactive) and -5.67% (inactive) | 1.16% (inactive) and -26% (inactive) | 95.8% (inactive) and 103% (inactive) | 0.61 (active) and 0.18 (inactive) | -11% (inactive) and 7% (inactive) | 0.24% (inactive) and -3.43% (inactive) |
| Cc1ccc(C(=O)COC(=O)c2cccc(N3C(=O)c4c(C)nc5ccccc5c4C3=O)c2)cc1C | 99.5% (inactive) | 102% (inactive) | 97% (inactive) | 110% (inactive) | 113% (inactive) | 61.9% | 170% (inactive) | -8.78% (inactive) | 107% (inactive) | 1% (inactive) | -22.6% (inactive) | -6.3% (inactive) | -3.74% (inactive) | 98.8% (inactive) | 0.25 (inactive) | 2% (inactive) | -13.9% (inactive) |
| COC1CCN(C(=O)c2ccc(OC3CCN(Cc4ccccn4)CC3)cc2)CC1 | 104% (inactive) | 109% (inactive) | 104% (inactive) | 114% (inactive) | 110% (inactive) | 65% | 133% (inactive) | 9.13% (inactive) | 89.2% (inactive) | -2% (inactive) | -2.71% (inactive) | 26.3% (inactive) | -3.44% (inactive) | 103% (inactive) | -0.17 (inactive) | 8% (inactive) | -2.4% (inactive) |
| O=C1Cc2ccccc2C(c2ccccc2)N1 (centres undefined) | 98.8% (inactive) | 108% (inactive) | 101% (inactive) | 90.1% (inactive) | 102% (inactive) | 64.9% | 449% (inactive) | -19.1% (inactive) | 112% (inactive) | -3% (inactive) | -4.45% (inactive) | 56.3% (active) | -7.51% (inactive) | 95.9% (inactive) | 0.11 (inactive) | 9% (inactive) | 53% (active) |
| COc1ccc(OC)c(S(=O)(=O)N2CCCc3ccccc32)c1 | 101% (inactive) | 104% (inactive) | 91.3% (inactive) | 126% (inactive) | 105% (inactive) | 58.6% | 124% (inactive) | 15% (inactive) | 97.2% (inactive) | 5% (inactive) | 2.04% (inactive) | 2.15% (inactive) | -1.7% (inactive) | 105% (inactive) | 0.18 (inactive) | 24% (inactive) | -8.96% (inactive) |
